# Compounds without any hit were thinned out: in the full panel of roughly 83,000, 20% have a hit.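 Values shown are percent growth following 48 h exposure of cells in 96-well plates to a single concentration of compound; below 10 was considered active.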 A number with no mark means an inactive call. The source made the active and inactive calls.
# Tested on: HCC-2998 colon
# Assay: NCI-60 one-dose screen, 48 h (100 = growth as untreated, 0 = no growth, -100 = all killed)
# Conditions: 10 µM unless noted
# Method: Growth inhibition of the HCC-2998 human tumor cell line is measured as a screen for anti-cancer activity. Cells are grown in 96 well plates and exposed to the test compound for 48 hours. Compounds are tested at a single concentration, which is 10^-5 M for most compounds. The reported endpoint is percent growth (GI% or GIPRCNT), where numbers from 0 - 100% represent growth inhibition, and numbers from -100% - 0 represent cell death. For example, a value of 40 represents 60% growth inhibition. A value of 0 means no net growth occurred over the course of the experiment. A value of -40 indicates 40% of cells at the beginning of the experiment died by the end of the experiment. A value of -100 means all cells are dead at the end of the experiment.
# NCI-60 Human Tumor Cell Lines Screen was performed using the standard one-dose NCI protocol, which is described in more detail at https://dtp.cancer.gov/discovery_development/nci-60/default.htm.
# Compounds with GIPRCNT values below 10 were considered active. Activity score was based on GIPRCNT using the following formula: […]
# Score is 0 for GIPRCNT values of 100 or above, 50 for GIPRCNT values of 0, and 100 for GIPRCNT values of -100.
row,Structure (SMILES),growth
1,CCCCCCCCCCCCNC(=O)[C@H]1CSC(c2cc3ccccc3s2)N1 (stereo not given in full),61.4%
2,Clc1cccc(-c2cc(-c3ccc4c(c3)OCCO4)[nH]n2)c1,58.1% [25 µM]
3,COc1cc(-c2nc(N=Nc3c(O)[nH]c4ccc(Br)cc34)[nH]c(=O)c2C#N)cc(OC)c1OC,117%
4,Cc1ccc(-c2cc3nc(C(Cl)Cl)nc(-c4cccnc4)n3n2)cc1,-53.9% (active)
5,Brc1cccc(-c2cc(-c3ccc4nccnc4c3)[nH]n2)c1,40.2% [25 µM]
6,CC1(C)C(=O)/C(=C\c2ccc(C(F)(F)F)cc2)C[C@]2(C)[C@H]3CC[C@@H]4[C@H]5[C@H](C(=O)/C=C/c6ccc(C(F)(F)F)cc6)CC[C@]5(CO)CC[C@@]4(C)[C@]3(C)CC[C@@H]12,101%
7,COc1cc(/C=C/C(=O)N2CCN(C(=O)/C=C/c3cc(OC)c(OC)c(OC)c3)CC2)cc(OC)c1OC,102%
8,O=S1(=O)CCC(N(/N=C/c2ccco2)c2ccccc2)C1 (stereo not given),97.6%
9,COc1ccc(C(=O)N2NC(=O)/C(=C/c3cn(-c4ccccc4)nc3-c3ccccc3)N=C2c2ccccc2)cc1,107%
10,COc1ccc(S(=O)(=O)NCCCNc2nccc(-c3c(-c4cccc([N+](=O)[O-])c4)nc4sccn34)n2)cc1,82.1%
11,COC(=O)C(Sc1ccc(Cl)cc1)C1SC(=S)N(Cc2ccccc2)C1=O (stereo not given),103%
12,COc1cccc(-c2nc3sccn3c2-c2ccnc(NCCCNS(=O)(=O)c3ccc(C(F)(F)F)cc3)c2)c1,72.2%
13,CCOC(=O)c1c(/N=C2\SC(=O)/C(=C\C(=O)OC)N2NC)sc2c1CCN(C(=O)OCC)C2,92.5%
14,Cc1ccc(-c2cc3nc(-c4ccccc4)nc(C(Cl)Cl)n3n2)cc1,-90.6% (active)
15,COc1cc(-c2nn(-c3cccc(NC(=O)Nc4ccc(Cl)c(C(F)(F)F)c4)c3)cc2-c2ccncc2)ccc1Cl,8.88% (active)
16,O=C(CCl)N(C1CCCCC1)C1CCCCC1,107%
17,CC(C)(C)OC(=O)NC(CSCc1ccccc1)C(=O)ON1C(=O)CCC1=O (stereo not given),101%
18,O=C(CSC1CCc2ccccc21)N/N=C/c1ccccc1O (stereo not given),66.7%
19,O=c1[nH]c(Nc2ccc(S(=O)(=O)O)cc2)nc2nc(Nc3ccc(NC(=S)Nc4ccccc4)cc3)nc(-c3ccc(O)cc3O)c12,112%
20,COc1ccc(CNCCCN2C(=O)c3ccc4c5c(ccc(c35)C2=O)C(=O)N(CCCNCCCCNCCCN)C4=O)c(OC)c1OC,-3.52% (active)

row,Structure (SMILES),growth
1,NC1=NC(SCc2ccccc2CCl)c2ncn(Cc3ccccc3CCl)c2N1 (stereo not given),79.4%
2,C=COC(=O)CCCCCCCCC,101%
3,NC(N)=N/N=C/c1ccc(-c2ccc(-c3cc(Cl)cc(Cl)c3)s2)cc1,-17.3% (active)
4,CCc1ccc(-c2ccc(=O)n(-c3ccc(S(N)(=O)=O)cc3)n2)cc1,53.9%
5,CC[N+](CC)=c1cc2oc3cc(N(C)C)ccc3nc-2cc1C,32.3%
6,CCCCCCCCCCCCCCCCCCNC(=O)[C@H]1CSC(c2ccc(OC)cc2O)N1 (stereo not given in full),76.7%
7,O=C(O)COc1ccc(-c2cssc2=S)cc1,125%
8,CC(C)(C)N1CCC1C(N)=O (stereo not given),47%
9,O=c1cc/c(=N\Nc2ccccc2)c(=O)/c1=N/Nc1ccccc1,99%
10,COc1ccc(-n2c(-c3ccccc3)c(-c3ccccc3)c3c(SCC(=O)N/N=C/c4ccc(Cl)cc4)ncnc32)cc1,93.2%
11,O=S(=O)(CC(O)(c1ccccc1)c1ccccc1)CC(O)(c1ccccc1)c1ccccc1,93.1%
12,CC(C)NCCCNC1=C(Cl)C(=O)c2ccccc2C1=O,59.7%
13,CC(=O)Nc1nc(N)nc(NC(C)=O)c1N=O,84%
14,O=C(Oc1ccccc1[N+](=O)[O-])C1CCCN1C(=O)OCc1ccccc1 (stereo not given),101%
15,O=C(c1ccccc1)c1c(/C=C/c2ccccc2)c2ccccc2[nH]c1=O,111%
16,COc1cc(Nc2nc(N[C@H]3CCCC[C@@H]3N)nc3cc[nH]c(=O)c23)cc(OC)c1,32.1%
17,CC1(c2ccc(Cl)cc2)OC(=O)CC(=O)O1,102%
18,CCCCCCCCCCCC(=O)NCCC[N+](C)(C)CC(=O)[O-],96%
19,COc1ccc(-c2c(N)n[nH]c2-c2cc(OC)c(OC)c(OC)c2)cc1,-2.65% (active)
20,Nc1nnc(-c2ccc3ccccc3c2O)o1,89.5%
